These results are taken from PubChem BioAssay.

Records with an inconclusive call do not appear. Unmarked numbers belong to inactive results. Calls of active or inactive are those of the source.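 How the source made its calls: active means GFP response, as percent of the DMSO control, above the screen-wide mean plus 3 SD, about 139; inconclusive means no response measured because the compound's own fluorescence interfered; inactive means the rest.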

The nature of the experiment: modulators of MEP2-GFP levels in yeast, primary screen, S. cerevisiae, multiplex flow cytometry (AID 1867).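 Further: median GFP channel fluorescence of barcode-gated MEP2-GFP cells measured by flow cytometry.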 The conditions noted are these: S. cerevisiae MEP2-GFP strain, 3 h, at 10 µM, stronger effect = higher value, 100% means same as DMSO wells.
In the case of `Cc1nc(-c2coc3c(CN(C)C)c(O)ccc3c2=O)cs1`, the GFP response vs DMSO is 131%.

As to `COCCCN1C(=O)C(=O)/C(=C(/O)c2ccc3c(c2)CC(C)O3)C1c1cccnc1` (centres undefined), the GFP response vs DMSO is 102%.

With `O=C(Nc1ccccc1C(=O)N1CCCCCC1)c1ccccc1Cl`, the GFP response vs DMSO was 103%.

On to `Fc1ccc(-c2cc(-c3ccccc3)nc(-n3cccn3)n2)cc1`, for which the GFP response vs DMSO was 106%.

In the case of `NS(=O)(=O)c1cc2c(cc1Cl)NC(C(Cl)Cl)NS2(=O)=O` (centres undefined), the GFP response vs DMSO was 101%.

Take `CCC(C(=O)Nc1ccc2c(c1)OCCO2)c1ccccc1` (centres undefined): the GFP response vs DMSO is 103%.

With `c1ccc(CNc2ncnc3nc[nH]c23)cc1`, the GFP response vs DMSO was 104%.

For the compound `Cc1cc(/C=N/O)c(C)n1-c1ccc(Br)cc1`, the GFP response vs DMSO is 101%.

As for `COc1ccc(/C=C/C(=O)c2cc3cccc(OC)c3oc2=O)cc1`, the GFP response vs DMSO was 106%.

With `Cc1ccc(C2=NOC(=O)/C2=C\C=C\c2ccccc2)cc1`, the GFP response vs DMSO was 101%.

As to `CCc1ccc(/C=C2\Oc3cc(OC(=O)N4CCOCC4)ccc3C2=O)cc1`, the GFP response vs DMSO was 99.6%.

As for `COc1cc(NC(=S)NN2CCN(C)CC2)cc(OC)c1OC`, the GFP response vs DMSO is 108%.

Take `C[C@]12CCC3C(CC=C4C[C@@H](O)CC[C@@]43C)C1CCC2[C@]1(C)CCC(=O)O1` (some centres undefined): the GFP response vs DMSO was 97.4%.

In the case of `COC(=O)c1cc(OC)c(OC)cc1NC(=O)CN1C(=O)c2ccccc2C1=O`, the GFP response vs DMSO was 113%.

Turning to `c1ccc(CN(CC2=NCCN2)c2ccccc2)cc1`, the GFP response vs DMSO is 138%.

As to `Cc1oncc1C(=O)Nc1ccc(C(F)(F)F)cc1`, the GFP response vs DMSO was 98.6%.

In the case of `Cn1cc(C2N3CC4(C)CN2CC(C)(C3)C4=O)c2ccccc21` (centres undefined), the GFP response vs DMSO is 107%.

In the case of `CCCCOc1cc(C(=O)NCCN(CC)CC)c2ccccc2n1`, the GFP response vs DMSO was 128%.

On to `O=C(CSCc1ccccc1)NCCCN1CCOCC1`, for which the GFP response vs DMSO is 106%.

As for `COC(=O)c1ccc(OCCCCN2CC(C)OC(C)C2)cc1` (centres undefined), the GFP response vs DMSO is 99.7%.

Take `CCOc1ccc(C(=O)NC(C)C2COc3ccccc3O2)cc1` (centres undefined): the GFP response vs DMSO is 104%.

For the compound `CSCC[C@H](NC(=O)OC(C)(C)C)C(=O)N1CCC(C(=O)N[C@@H](C)C(=O)O)CC1`, the GFP response vs DMSO is 105%.

On to `O=C(N/C(=C/C=C\c1ccccc1)C(=O)N1CCOCC1)c1ccc(Br)cc1`, for which the GFP response vs DMSO is 107%.

For the compound `COc1ccc2[nH]c(=O)c(CN(C(=O)c3ccco3)C(C)C)cc2c1`, the GFP response vs DMSO is 148% (active).

For `COc1cc(-c2cccs2)cc(=O)c2c(C)oc(C)c12`, the GFP response vs DMSO was 105%.

Regarding `CCC(=O)O[C@]1(C(=O)CCl)[C@@H](C)C[C@H]2[C@@H]3CCC4=CC(=O)C=C[C@]4(C)[C@@]3(F)[C@@H](O)C[C@@]21C`, the GFP response vs DMSO was 103%.

As to `COCCN(CCOC)Cc1c(C)[nH]c2c(C)c(C)ccc2c1=O`, the GFP response vs DMSO was 108%.

On to `COc1ccccc1/C=C/C(=O)OCCN1CCOCC1`, for which the GFP response vs DMSO was 119%.

Consider `c1ccc(Cn2nnc3cnccc32)cc1`, for which the GFP response vs DMSO is 101%.

Consider `Nc1cnn(C2OC(CO)C(O)C2O)c(=O)n1` (centres undefined), for which the GFP response vs DMSO was 108%.

`Cc1ccc(C(=O)Nc2ccccc2C(=O)NC(C(=O)O)C(C)C)cc1` (centres undefined): the GFP response vs DMSO is 109%.

Take `NC(CO)C(=O)NNCc1ccc(O)c(O)c1O` (centres undefined): the GFP response vs DMSO was 98.7%.

Turning to `CC12CCCCN1CCCc1c2[nH]c2ccccc12` (centres undefined), the GFP response vs DMSO was 105%.

Take `CN(C)CCN(Cc1ccc(Cl)cc1)c1ccccn1`: the GFP response vs DMSO is 112%.

`CSc1cccc(NC(=O)/C=C/c2ccccc2)c1`: the GFP response vs DMSO is 90.5%.

On to `Cc1oc2cc(O)cc(O)c2c(=O)c1-c1ccc2c(c1)OCCCO2`, for which the GFP response vs DMSO is 103%.

For the compound `CNC(=O)Oc1ccc2c(c1)[C@]1(C)CCN(C)[C@@H]1N2C`, the GFP response vs DMSO was 102%.

With `CCCCNc1ccc(C(=O)OCCN(C)C)cc1`, the GFP response vs DMSO is 109%.

`O=C(COc1cc(O)c2c(=O)c3ccccc3oc2c1)OCc1ccccc1`: the GFP response vs DMSO is 104%.
